Assay results published in PubChem BioAssay AID1159580 (chemical genetic matrix, 2015).
Among all 5,500 compounds or so, about 2,000 (36%) were called active. Another 18% or so got no clear call; they are omitted. Rule as the data show it: active = normalized growth mostly below about 0.91 (no sharp cut-off); inconclusive = no clear call, values can overlap the other calls; inactive = mostly above about 0.92. The list shows a part of the results.

Test: chemical genetic growth profiling, strain panel (AID 1159580);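 also: tested at 20 µM; growth read once vehicle control cultures reached saturation at 30 °C; 1 = growth at the plate median or of vehicle wells; lower values mean less growth of the strain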
Settings: S. cerevisiae deletion strains, growth OD

Measured: normalized growth

CCOP(=S)(OCC)Oc1nc(Cl)c(Cl)cc1Cl
inactive: locus YAL013W, strain DEP1, active compounds read low 1.01 | locus YAL021C, strain ccr4, active compounds read low 0.974 | locus YAL026C, strain drs2, active compounds read low 0.941 | locus YAL030W, strain snc1, active compounds read low 0.951 | locus YBL061C, strain skt5, active compounds read low 0.964 | locus YBR021W, strain FUR4, active compounds read low 1.01 | locus YBR023C, strain chs3, active compounds read low 0.963 | locus YBR171W, strain sec66, active compounds read low 0.95 | locus YBR229C, strain ROT2, active compounds read low 0.997 | locus YBR231C, strain swc5, active compounds read low 0.963 | locus YBR279W, strain paf1, active compounds read low 0.98 | locus YCL011C, strain gbp2, active compounds read low 0.938 | locus YCL016C, strain dcc1, active compounds read low 0.981 | locus YCL029C, strain bik1, active compounds read low 0.99 | locus YCL069W, strain vba3, active compounds read low 0.972 | locus YCR088W, strain abp1, active compounds read low 0.951 | locus YDL005C, strain med2, active compounds read low 0.968 | locus YDL035C, strain GPR1, active compounds read low 1.03 | locus YDL040C, strain nat1, active compounds read low 0.955 | locus YDL074C, strain BRE1, active compounds read low 0.985 | locus YDL101C, strain DUN1, active compounds read low 1.01 | locus YDL134C, strain PPH21, active compounds read low 0.988 | locus YDL185W, strain tfp1, active compounds read low 0.994 | locus YDL192W, strain arf1, active compounds read low 0.989 | locus YDR001C, strain nth1, active compounds read low 0.948 | locus YDR069C, strain doa4, active compounds read low 0.949 | locus YDR101C, strain arx1, active compounds read low 0.981 | locus YDR150W, strain NUM1, active compounds read low 1.01 | locus YDR159W, strain sac3, active compounds read low 0.952 | locus YDR162C, strain NBP2, active compounds read low 1.01 | locus YDR195W, strain ref2 1.03 | locus YDR297W, strain sur2, active compounds read low 0.957 | locus YDR318W, strain mcm21, active compounds read low 0.981 | locus YDR334W, strain swr1, active compounds read low 0.947 | locus YDR335W, strain msn5, active compounds read low 0.973 | locus YDR388W, active compounds read low 0.986 | locus YDR502C, strain sam2, active compounds read low 0.988 | locus YEL003W, strain gim4, active compounds read low 0.964 | locus YEL037C, strain rad23, active compounds read low 0.959 | locus YEL061C, strain CIN8 (second series), active compounds read low 0.957 | locus YEL061C, strain CIN8, active compounds read low 1 | locus YER015W, strain faa2, active compounds read low 0.964 | locus YER016W, strain bim1, active compounds read low 0.973 | locus YER110C, active compounds read low 0.993 | locus YER111C, strain swi4, active compounds read low 0.958 | locus YER155C, strain BEM2, active compounds read low 1 | locus YER167W, strain BCK2, active compounds read low 1.01 | locus YFR010W, strain ubp6, active compounds read low 0.961 | locus YGL078C, strain dbp3, active compounds read low 0.98 | locus YGL086W, strain mad1, active compounds read low 0.987 | locus YGL167C, strain pmr1, active compounds read low 0.947 | locus YGL173C, strain kem1, active compounds read low 0.977 | locus YGL227W, strain vid30, active compounds read low 0.935 | locus YGL240W, strain doc1, active compounds read low 0.949 | locus YGL248W, strain PDE1, active compounds read low 1.01 | locus YGL253W, strain hxk2, active compounds read low 0.948 | locus YGR078C, strain PAC10, active compounds read low 0.987 | locus YGR135W, strain pre9, active compounds read low 0.986 | locus YGR229C, strain SMI1, active compounds read low 0.98 | locus YGR252W, strain gcn5, active compounds read low 0.976 | locus YHR013C, strain ard1, active compounds read low 1.07 | locus YHR027C, strain rpn1, active compounds read low 0.966 | locus YHR030C, strain SLT2, active compounds read low 1.01 | locus YHR079C, strain IRE1 (second series), active compounds read low 0.991 | locus YHR094C, strain hxt1, active compounds read low 0.983 | locus YHR129C, strain ARP1, active compounds read low 0.995 | locus YHR200W, strain rpn10, active compounds read low 0.986 | locus YIL066C, strain RNR3, active compounds read low 0.991 | locus YIL073C, strain SPO22, active compounds read low 0.961 | locus YIL125W, strain kgd1, active compounds read low 0.981 | locus YIR030C, strain dcg1, active compounds read low 0.991 | locus YJL092W, strain hpr5, active compounds read low 0.959 | locus YJL095W, strain BCK1 (second series), active compounds read low 0.949 | locus YJL095W, strain BCK1, active compounds read low 0.973 | locus YJL115W, strain asf1, active compounds read low 0.971 | locus YJL129C, strain trk1, active compounds read low 0.921 | locus YJL134W, strain LCB3, active compounds read low 1.01 | locus YJL154C, strain vps35, active compounds read low 0.937 | locus YJL166W, strain qcr8, active compounds read low 0.961 | locus YJL168C, strain set2, active compounds read low 0.988 | locus YJL187C, strain SWE1 (second series), active compounds read low 0.996 | locus YJR043C, strain POL32, active compounds read low 1.02
active: locus YBR009C, strain hhf1, active compounds read low 0.873 | locus YDR137W, strain rgp1, active compounds read low 0.832 | locus YDR392W, strain spt3, active compounds read low 0.615 | locus YER155C, strain BEM2 (second series), active compounds read low 0.748 | locus YHR142W, strain chs7, active compounds read low 0.847 | locus YJL164C, strain tpk1, active compounds read low 0.914
